Laboratory results as given in PubChem BioAssay (Tox21).
Unmarked numbers belong to inactive results. Records with an inconclusive call do not appear. Entries that show only a call come without a potency. Activity calls are given as the source filed them. Unless noted, calls follow the shape of the dose curve; as a rule, active = well fitted curve in the direction sought with a large enough effect in the repeat runs; inconclusive = weak or mixed curves; inactive = no such curve, though single readings can be large; an effect the other way counts as inactive or inconclusive.

How the values were obtained:
[1] = qHTS assay to identify small molecule agonists of the hypoxia (HIF-1) signaling pathway - cell viability counter screen (AID 1224844; calls by dose curve; also: nearly all actives have a fitted effect of over 50% in size)
In short: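 CellTiter-Glo luminescence read-out, 30 min RT, taken in the same wells as the beta-lactamase HRE reporter assay; HRE-bla ME-180 cells, 0.5% dialyzed FBS, 17 hr compound treatment at 37C, 5% CO2.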

[2] = qHTS assay to identify small molecule agonists of H2AX (AID 1224845; active = well fitted activation curve with a large enough effect in the signal ratio in the repeat runs, not every such curve was filed as active; the % refers to the signal ratio)
In short: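 Wild-type CHO-K1 cells plated overnight, then exposed 3 hr at 37C to compounds at 15 concentrations (0.76% DMSO). Lysed, then HTRF anti-pH2AX(S139)-cryptate/anti-H2AX-d2 detection after 24 hr at room temperature; emissions 665 and 620 nm.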

[3] = qHTS assay to identify small molecule agonists of the hypoxia (HIF-1) signaling pathway (AID 1224846; active = well fitted activation curve with a large enough effect in the signal ratio in the repeat runs, not every such curve was filed as active; the % refers to the signal ratio)
In short: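 Beta-lactamase FRET read-out (CCF4-AM substrate) from ME-180 cells carrying an HRE-driven bla reporter, after 17 hrs compound exposure at 37C/5% CO2. Cells were seeded at 2,000 per well in 0.5% dialyzed FBS medium and preincubated 5 hrs.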

[4] = qHTS assay to identify small molecule agonists of H2AX - cell viability counter screen (AID 1224847; calls by dose curve; also: top concentration of the series differs between compounds; nearly all actives have a fitted effect of over 30% in size)
In short: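 Read-out: CellTiter-Glo luminescence, 30 min RT. Cells: wild-type CHO-K1, 1000/well, 10% FBS, plated overnight at 37C. Treatment: 15 concentrations, 3 hr, 37C, 0.76% DMSO.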

[5] = qHTS RealTime-Glo MT Cell Viability Assay in HepG2 cells - 24 hour (AID 1224867); also: nearly all actives have a fitted effect of over 50% in size
In short: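 HepG2 cells (600/well) were dispensed with RealTime-Glo reagents, incubated 5 h at 37 °C, then treated with compounds in DMSO for up to 40 h. Nonlytic NanoLuc luminescence reflecting viable cells was read at each stated time point.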

[6] = qHTS RealTime-Glo MT Cell Viability Assay in HEK293 cells - 32 hour (AID 1224868); also: nearly all actives have a fitted effect of over 50% in size; also: potency is read from the fitted curve at half-maximal effect
In short: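 HEK293 cells seeded with NanoLuc/prosubstrate reagent, rested 5 h at 37 C, then dosed and kept at 37 C up to 40 h. Nonlytic real-time luminescence from viable cells read at 0, 8, 16, 24, 32 and 40 h.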

[7] = A CellTox Green Cytotoxicity Assay to monitor cytotoxicity in HEK293 cells - 0 hour (AID 1224869); also: nearly all actives have a fitted effect of over 50% in size
In short: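 Read-out: fluorescence of a cell-impermeant cyanine dye staining DNA of dead cells, proportional to cytotoxicity. HEK293, 600 cells/well with reagent, compound (23 nL DMSO) added after 5 h; reads at 0, 8, 16, 24, 32, 40 h.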

[8] = qHTS assay to identify small molecule antagonists of the estrogen related receptor (ERR) signaling pathway from Tox21 library (AID 1224848); also: nearly all actives have a fitted effect of over 50% in size
In short: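 First, 2,000 ERR cells per well were plated and held 6 h at 37 C/5% CO2. Next, compounds in DMSO were pinned in and left 18 h at 37 C. Finally, ONE-Glo was added and luminescence read after 30 min at room temperature.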

[9] = qHTS assay to identify small molecule agonists of the estrogen related receptor (ERR) signaling pathway from Tox21 library (AID 1224849; calls by dose curve; also: nearly all actives have a fitted effect of over 15% in size); conditions: ERR reporter cell line, ONE-Glo luciferase, 18 h; at 92.4 µM (top of the series) unless noted
In short: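 Luminescence readout (ONE-Glo, 30 min RT) after 18 h compound exposure at 37 C of NTP-supplied ERR reporter cells; cells were plated 6 h before compound addition by pin tool.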

| SMILES | Potency [1] | Potency [2] | outcome [3] | Potency [4] | outcome [5] | Potency [6] | Potency [7] | Potency [8] | activity change, positive = activation [9] |
| --- | --- | --- | --- | --- | --- | --- | --- | --- | --- |
| C=CC(C)(O)CC/C=C(/C)CCC=C(C)C (stereo not given) | inactive | inactive | inactive | inactive | inactive | inactive | inactive | – | – |
| CCc1cnc(C(=O)O)c(C(=O)O)c1 | inactive | inactive | inactive | – | inactive | inactive | inactive | – | – |
| Clc1cccc(C(c2ccc3nc[nH]c3c2)n2ccnc2)c1 (stereo not given) | inactive | – | inactive | inactive | inactive | – | inactive | – | – |
| CCC(C(=O)O)c1ccc(N2Cc3ccccc3C2=O)cc1 (stereo not given) | inactive | inactive | – | inactive | inactive | inactive | inactive | – | – |
| CNc1ccccc1 | inactive | – | – | inactive | inactive | inactive | inactive | inactive | – |
| O=C(O)c1cccnc1Nc1cccc(C(F)(F)F)c1 | inactive | inactive | – | – | inactive | inactive | inactive | – | -25.2% [at 42.5 µM] |
| Nc1ccc(-c2ccc(F)cc2)cc1 | inactive | inactive | inactive | – | inactive | inactive | inactive | inactive | 52% (active) |
| CC(C)CCCCCOC(=O)CS | inactive | inactive | inactive | inactive | inactive | inactive | inactive | – | – |
| Nc1ccccc1Nc1ccccc1 | inactive | – | – | – | inactive | – | inactive | – | – |
| O=C1c2ccccc2C(=O)c2c1ccc(O)c2O | inactive | – | inactive | inactive | inactive | inactive | inactive | – | – |
| COc1ccc(/C=C/c2cc(OC)cc(=O)o2)cc1 | inactive | inactive | – | inactive | inactive | 11.2 µM (active) | inactive | inactive | 55.8% [at 42.5 µM] (active) |
| CC1=C(C)C(=O)C(C(CCCCCC(=O)O)c2ccccc2)=C(C)C1=O (stereo not given) | inactive | inactive | inactive | inactive | inactive | inactive | inactive | – | – |
| O=C(OCCCCCOC(=O)c1ccccc1)c1ccccc1 | inactive | inactive | – | inactive | inactive | – | inactive | inactive | – |
| CC(C)(O)C(=O)O | inactive | inactive | inactive | inactive | inactive | inactive | inactive | – | – |
| CC(=O)c1cccnc1 | inactive | inactive | – | inactive | inactive | inactive | inactive | inactive | – |
